# Source: PubChem
# The list is not random: actives were taken first. Their share in the collection is about 3.5%.
# CHRM1 antagonist = antagonists of human M1 muscarinic receptor. P11229. CHO-K1 hM1, Fluo-8 calcium fluorescence, ACh EC80 antagonist. inhibition, % at 3 µM. 1.3% of 360,000 active. AID 588852;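 active = percent inhibition above its own plate's cutoff, namely the mean of that plate's compound wells plus 3 SD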;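 also: peak over basal fluorescence ratio during 140 s after agonist addition; 0% = ACh EC80 plus DMSO and 100% = DMSO alone without agonist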
# Target sequence (P11229 whole entry, looked up): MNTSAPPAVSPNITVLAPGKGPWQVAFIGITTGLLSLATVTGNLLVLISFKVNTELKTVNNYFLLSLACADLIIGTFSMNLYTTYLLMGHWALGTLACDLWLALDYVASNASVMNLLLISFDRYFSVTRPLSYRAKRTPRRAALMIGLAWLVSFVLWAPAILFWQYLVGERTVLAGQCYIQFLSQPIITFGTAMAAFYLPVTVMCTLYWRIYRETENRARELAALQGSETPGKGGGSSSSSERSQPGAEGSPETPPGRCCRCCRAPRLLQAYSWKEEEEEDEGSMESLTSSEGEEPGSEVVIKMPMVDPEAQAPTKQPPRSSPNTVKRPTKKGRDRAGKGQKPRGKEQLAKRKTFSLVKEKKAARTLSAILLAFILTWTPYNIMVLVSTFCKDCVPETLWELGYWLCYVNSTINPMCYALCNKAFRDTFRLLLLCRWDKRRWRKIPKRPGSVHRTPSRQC
# ATG4B inh = blocks human ATG4B protease cleavage of LC3 substrate. Q9Y4P1. ATG4B cleavage of LC3-PLA2, NBD-HPC fluorescence, 1 h. inhibition, % at 8.33 µM. 0.51% of 340,000 active. AID 504462; in the data active = inhibition above about 40%
# CHRM1 agonist = human M1 muscarinic receptor agonism; P11229; CHO-K1 hM1, Fluo-8 calcium fluorescence, agonist mode; 0% DMSO, 100% acetylcholine EC100; activation, % at 3 µM; 0.33% of 360,000 active; AID 588814;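 active = activation above the run's mean compound activation plus 3 SD, cut at about 16% in these data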;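 also: peak over basal fluorescence ratio within a 140 s kinetic read after compound addition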
# M1 PAM = potentiates human M1 receptor response to acetylcholine; P11229; CHO-K1 hM1, Fluo-8 calcium fluorescence, ACh EC20; 0% = ACh EC20, 100% = maximal ACh; activation, % at 3 µM; 0.088% of 360,000 active; AID 588819; in the data active = activation above about 19%, passing the limit was not always enough
# Myeloid diff MLP = compounds promoting myeloid differentiation; calls only at 10 µM; 1% of 360,000 active; ER-HoxA9 myeloid progenitors, lysozyme-GFP differentiation, flow cytometry;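 active = normalized GFP-positive differentiation at or above the plate's own cutoff, the solvent-only control mean plus 3 SD; inconclusive = no clear call, values can overlap the other calls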;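 also: cells exposed to compound for four days before flow analysis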
# SKN-1 block = C. elegans SKN-1 inhibition. C. elegans VP596 Pgst-4::GFP/RFP ratio, acrylamide-induced, 24 h. inhibition, % at 21.8 µM. 0.49% of 360,000 active. AID 624304;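 active = interference check ratio from 0.5 to 1.5 plus GFP to RFP signal ratio inhibition reaching or exceeding a fixed threshold, cut at about 30% in these data, passing the limit was not always enough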
# Starred values were filed as active, the others as inactive; i = inactive; ? = inconclusive; / = no result given; + = active, no number.
SMILES,CHRM1 antagonist,ATG4B inh,CHRM1 agonist,M1 PAM,Myeloid diff MLP,SKN-1 block
CC[n+]1c(/C=C/N(C)c2ccccc2)oc2ccc(Cl)cc21,15.9,6.5,-9.1,-10.4,i,9.6
O=C(NCc1ccco1)c1ccccc1,-5.3,-3.1,1.8,8.4,i,10.2
CCN(CC)C(=O)C1CCCN(Cc2ccc3c(c2)OCO3)C1 (stereo not given),11.3,0.9,-5.3,-4.3,i,-2.8
Cc1ccccc1NC(=O)COc1coc(CN2CCCc3ccccc32)cc1=O,-9.4,6.6,-1.4,26.3*,i,0.7
O=C(Nc1ccccc1)Nc1ccc2nnsc2c1,59.1*,-6.9,5.4,-20.7,i,16.6
O=C(Nc1ccc2c(c1)OCO2)c1ccc2sc([C@H]3C[C@H](O)[C@@H](CO)O3)nc2c1,-24.0,/,3.2,28.5*,i,-18.4
COc1ccc(S(=O)(=O)N2CCN(CC(=O)Nc3c(C)n[nH]c3C)CC2)cc1OC,-10.8,5.0,3.3,14.0,i,-5.5
CN(C)c1ccc(-c2csc(C(O)c3ccccc3)n2)cc1 (stereo not given),-13.3,/,4.3,-7.3,i,-4.9
CCCCN(C)CCCNC(=O)c1cn(CC)c2ccc(S(=O)(=O)N3CCc4ccccc4C3)cc2c1=O,42.6*,-5.0,-6.6,-18.4,i,0.3
c1ccc(-c2noc(-c3cccc4ccccc34)n2)cc1,-16.2,-10.6,-4.0,6.3,i,37.0*
O=C(CCN1CCN2CCCC2C1)N1c2ccccc2Sc2ccc(Cl)cc21 (stereo not given),83.1*,-7.6,-8.9,-29.3,i,7.3
CC(=O)N1CCN(C(=O)CCCNC(=O)c2ccc(Cl)cc2)CC1,-4.8,-6.7,-1.3,3.2,i,17.0
CCn1c2ccccc2c2cc(/C=N/NC(=O)c3cccc(C)c3)ccc21,-7.7,-15.1,-2.5,3.7,i,45.1*
CC(C)CNC(=O)c1[nH]c(C(F)(F)F)nc1-c1ccccc1,-32.8,/,-0.9,2.7,i,21.0
Cc1c(CCOC(=O)c2ccccc2)sc[n+]1CC(=O)c1ccc(Br)cc1,76.8*,8.9,-11.3,-31.8,i,20.1
Cc1nn(C)c(C(=O)Nc2cccc(Nc3ccccc3)c2)c1[N+](=O)[O-],26.4*,/,-0.8,-5.7,i,4.7
COc1cccc(N=Nc2ccc(O)c3ncccc23)c1,39.8*,-3.8,24.2*,-27.7,?,7.1
CC(C)N(C)C(=O)c1ccc(OC2CCN(CCc3ccccc3)CC2)cc1,-10.2,6.5,-4.8,-1.3,i,15.2
CCN=C(NCC)SC1CC(=O)N(c2ccccc2)C1=O (stereo not given),25.1*,5.1,3.5,-17.1,i,-7.1
O=C1c2cccc3c(N4CCCCC4)ccc(c23)C(=O)N1c1ccc(O)cc1,17.5,3.0,9.5,-8.6,+,-22.9
CC1(c2ccc(Cl)cc2)NC(=O)N(CC(=O)N2CCc3ccccc32)C1=O (stereo not given),9.1,-3.5,38.8*,1.7,i,0.6
CN(C(=O)c1ccc(NC(=O)Cc2ccc(NC(=O)C3CCN(C(=O)CCc4ccccc4)CC3)cc2)cc1)C1CCCC1,-0.6,-12.4,-6.4,3.6,+,15.6
CS(=O)(=O)NN1C(=O)c2ccccc2NC1c1ccccc1O (stereo not given),-7.4,-0.6,-6.3,12.4,i,8.2
Clc1ccc(Cc2nc(-c3cccnc3)no2)cc1,-8.8,4.7,-2.2,10.1,i,40.6*
CCO[C@@H]1OC(C(=O)NCc2ccccc2)=C[C@H](C2CCCCC2)[C@H]1CCCO,-2.4,3.9,-10.6,-4.6,+,0.0
SMILES,CHRM1 antagonist,ATG4B inh,CHRM1 agonist,M1 PAM,Myeloid diff MLP,SKN-1 block
O=CNc1cc(-c2ccoc2)cn2c(-c3ccc(F)cc3)cnc12,-8.1,/,-2.2,6.4,i,2.6
CCN(CC)CCN1C(=O)c2ccccc2NC1c1ccc(F)cc1 (stereo not given),-5.7,-3.9,-6.6,-1.9,i,16.1
Fc1ccc(-c2nnc(-c3ccc4ccccc4c3)o2)cc1,-17.5,-9.3,-3.4,12.2,i,43.1*
CCN1C(=O)CC2CCCC1C2 (stereo not given),-2.0,-5.3,-1.1,2.2,i,3.2
O=C(CCC(=O)Nc1ccccc1)NNC(=O)c1ccccc1Cl,8.1,-5.4,-2.6,0.5,i,-8.6
COc1ccc(NC(=O)C(C)N2C(=O)c3ccccc3C2=O)c(OC)c1 (stereo not given),-14.9,5.2,-0.3,10.3,i,-9.1
COc1cc(F)ccc1-c1csc(C(O)(c2ccccc2)C(F)(F)F)n1 (stereo not given),0.6,/,-8.1,-12.0,i,17.3
Cn1cc(NC(=O)OCc2ccc(Cl)cc2)c(C(F)(F)F)n1,-2.0,0.9,-4.2,1.6,i,-6.3
COC(=O)C1=C(C)NC(=O)/C1=C\N(C)C,5.0,-3.7,-4.5,1.8,i,38.8*
Cc1cccnc1Nc1nc(-c2ccc(F)cc2)cs1,1.1,20.9,-6.6,-7.0,i,42.4*
O=C(Nc1ccc(Cn2cccn2)cc1)c1ccc(COc2cccc(Br)c2)cc1,6.0,-22.0,-3.5,-1.8,+,15.7
COc1ccc(N2CCN(C(=O)CN3CCN(C(c4ccccc4)c4ccccc4)CC3)CC2)cc1,64.6*,-11.5,-10.2,-23.6,i,13.2
CCN1/C(=C2\C(=O)N(c3ccccc3)N=C2C)C=Cc2cc(C)ccc21,11.3,3.0,19.6*,-13.7,i,1.9
CN(Cc1ccccc1)C(c1ccnc2ccccc12)c1nnnn1-c1ccc2c(c1)OCCO2 (stereo not given),/,/,/,/,i,7.9
COc1ccc(OC)c(C(=O)c2coc3ccc(O)c(CN(C)C)c23)c1,-6.0,0.9,-7.2,7.8,i,3.7
COC(=O)C1=C(C)NC(=O)/C1=C\c1cccs1,-0.4,-3.1,-4.8,2.5,i,-10.7
CCc1noc(C)c1C(=O)N1CCCSC1=Nc1ccccc1Cl,-4.2,3.0,-5.1,6.5,i,14.7
CCC(C)(C)c1ccc(OCCCC[n+]2cccc(C)c2C)c(C(C)(C)CC)c1,73.2*,18.6,-8.0,-24.3,?,-27.5
O=C(Nc1ccccc1Oc1ccccc1)c1cccs1,2.1,3.0,-7.3,-3.1,i,41.9*
N#Cc1cc(C(=O)c2cc(F)ccc2O)cn(-c2nccs2)c1=O,33.8,9.6,53.9*,-17.3,+,10.4
Oc1ccc(-c2nc3ccccc3s2)cc1,-9.0,-9.9,-0.9,6.8,i,-11.0
O=C(Cc1ccccc1)NCCC1=CCCCC1,0.7,0.8,-6.7,3.1,i,2.8
